Reference: PubChem BioAssay (EPA / NIEHS)
Records with an inconclusive call do not appear. Active and inactive are the calls of the source. How the source made its calls, unless noted: active means hit-call score of the fitted dose curve at least 0.9, where 1 is the maximum; inconclusive means response in the unintended direction; inactive means score below 0.9.

How the values were obtained:
[1] = ATG_TAL_CIS: Attagene CIS-FACTORIAL HepG2 Assay for human TAL Basal Promoter (AID 2282966; active means hit-call score of the fitted dose curve at least 0.9, where 1 is the maximum; inactive means score below 0.9;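 further: background control endpoint measuring basal TAL promoter reporter mRNA not a specific factor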); conditions: HepG2 Attagene cis-factorial TAL promoter reporter; actives raise or lower the signal
Summary of the method: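 Steps: transfect HepG2 with multiple reporter transcription units; dose 24 h; isolate RNA, reverse-transcribe, PCR-amplify, label with 6-FAM, digest with HpaI; resolve by capillary electrophoresis. Bidirectional fitting against DMSO baseline.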

[2] = ATG_TGFb_CIS: Attagene CIS-FACTORIAL HepG2 Assay for human Transforming Growth Factor (TGF) (AID 2282967; active means hit-call score of the fitted dose curve at least 0.9, where 1 is the maximum; inactive means score below 0.9); conditions: HepG2 Attagene CIS TGFb reporter, mRNA transcription; actives raise or lower the signal
Summary of the method: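 HepG2 cells transiently transfected with cis-promoter-driven multiplexed reporter units; 24 h compound exposure. Reporter mRNA measured by RT-PCR, 6-FAM labeling, HpaI digestion and capillary electrophoresis; bidirectional fit versus DMSO baseline.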

[3] = ATG_VDRE_CIS: Attagene CIS-FACTORIAL HepG2 Assay for human Vitamin D Receptor Element (VDRE) (AID 2282968; active means hit-call score of the fitted dose curve at least 0.9, where 1 is the maximum; inactive means score below 0.9); conditions: HepG2 VDRE cis-reporter transcription, actives raise or lower the signal
Summary of the method: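 HepG2 cells transiently transfected with cis-element reporter units, dosed 24 h; reporter mRNA measured by RT-PCR, 6-FAM labeling, HpaI digestion and capillary electrophoresis. Activity fitted bidirectionally against DMSO baseline.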

[4] = target: Estrogen receptor (Homo sapiens) (UniProt P03372); assay: ATG_ERa_TRANS: Attagene TRANS-FACTORIAL HepG2 Assay for human Estrogen Receptor alpha (ERa) (AID 2282970); conditions: HepG2 Attagene TRANS ERa GAL4 reporter, mRNA
Sequence of Estrogen receptor (Homo sapiens) (P03372 whole entry, looked up, the tested form may be a part): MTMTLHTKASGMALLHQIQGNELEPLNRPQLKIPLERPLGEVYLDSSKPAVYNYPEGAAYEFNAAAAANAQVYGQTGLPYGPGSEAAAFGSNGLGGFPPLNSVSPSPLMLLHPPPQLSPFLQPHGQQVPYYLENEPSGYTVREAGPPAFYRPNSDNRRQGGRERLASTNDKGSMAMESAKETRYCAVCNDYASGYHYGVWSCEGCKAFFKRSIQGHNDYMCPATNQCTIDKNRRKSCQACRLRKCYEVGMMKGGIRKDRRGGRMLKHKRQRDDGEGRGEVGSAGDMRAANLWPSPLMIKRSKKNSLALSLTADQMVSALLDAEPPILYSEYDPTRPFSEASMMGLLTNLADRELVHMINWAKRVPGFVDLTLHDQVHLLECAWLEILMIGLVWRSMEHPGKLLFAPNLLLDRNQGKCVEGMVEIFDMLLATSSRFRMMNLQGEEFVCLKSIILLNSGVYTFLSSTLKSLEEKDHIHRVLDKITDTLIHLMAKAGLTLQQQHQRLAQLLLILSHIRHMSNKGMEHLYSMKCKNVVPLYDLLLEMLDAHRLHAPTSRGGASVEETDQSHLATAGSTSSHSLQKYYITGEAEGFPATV
Summary of the method: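 Multiplexed cell-based reporter format in HepG2: chimeric ERa-Gal4 protein drives GAL4-UAS reporter transcription. Fluorescent reporter mRNA quantified by capillary electrophoresis 24 hours after dosing; endpoint fitted as signal gain against DMSO.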

[5] = target: X-box-binding protein 1 (Homo sapiens) (UniProt P17861); assay: ATG_Xbp1_CIS: Attagene CIS-FACTORIAL HepG2 Assay for human X-box Binding Protein 1 (XBP1) (AID 2282972; active means hit-call score of the fitted dose curve at least 0.9, where 1 is the maximum; inactive means score below 0.9); conditions: HepG2 XBP1 cis-element reporter, Attagene multiplex; actives raise or lower the signal
Sequence of X-box-binding protein 1 (Homo sapiens) (P17861 whole entry, looked up): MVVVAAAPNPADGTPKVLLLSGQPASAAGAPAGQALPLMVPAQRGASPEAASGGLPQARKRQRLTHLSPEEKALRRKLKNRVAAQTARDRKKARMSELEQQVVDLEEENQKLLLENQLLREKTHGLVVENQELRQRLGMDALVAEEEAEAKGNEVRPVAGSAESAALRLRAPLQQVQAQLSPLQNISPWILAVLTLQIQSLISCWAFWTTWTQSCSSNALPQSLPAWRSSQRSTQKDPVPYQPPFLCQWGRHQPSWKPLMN
Summary of the method: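 HepG2 cells transiently transfected with cis-regulated multiple reporter transcription units; endogenous transcription factor activity measured 24 hours after chemical dosing. Reporter mRNA quantified by RT-PCR, 6-FAM primer extension, HpaI digestion and capillary electrophoresis; bidirectional fitting versus DMSO.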

[6] = ATG_M_19_TRANS: Attagene TRANS-FACTORIAL HepG2 Assay for M19 Transcription Factor (Internal Marker) (AID 2282974); conditions: HepG2 Attagene TRANS-FACTORIAL M19 internal marker reporter
Summary of the method: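 Gain-of-signal in reporter mRNA, relative to DMSO, was scored from capillary electrophoresis fluorescence. HepG2 cells carried transiently transfected multiple reporter transcription units and were incubated with test chemicals for 24 h.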

[7] = target: Hepatocyte nuclear factor 4-alpha (Homo sapiens) (UniProt P41235); assay: ATG_HNF4a_TRANS: Attagene TRANS-FACTORIAL HepG2 Assay for human Hepatocyte Nuclear Factor 4 alpha (HNF4a) (AID 2282982); conditions: HepG2 HNF4a transactivation reporter, mRNA readout
Sequence of Hepatocyte nuclear factor 4-alpha (Homo sapiens) (P41235 whole entry, looked up, the tested form may be a part): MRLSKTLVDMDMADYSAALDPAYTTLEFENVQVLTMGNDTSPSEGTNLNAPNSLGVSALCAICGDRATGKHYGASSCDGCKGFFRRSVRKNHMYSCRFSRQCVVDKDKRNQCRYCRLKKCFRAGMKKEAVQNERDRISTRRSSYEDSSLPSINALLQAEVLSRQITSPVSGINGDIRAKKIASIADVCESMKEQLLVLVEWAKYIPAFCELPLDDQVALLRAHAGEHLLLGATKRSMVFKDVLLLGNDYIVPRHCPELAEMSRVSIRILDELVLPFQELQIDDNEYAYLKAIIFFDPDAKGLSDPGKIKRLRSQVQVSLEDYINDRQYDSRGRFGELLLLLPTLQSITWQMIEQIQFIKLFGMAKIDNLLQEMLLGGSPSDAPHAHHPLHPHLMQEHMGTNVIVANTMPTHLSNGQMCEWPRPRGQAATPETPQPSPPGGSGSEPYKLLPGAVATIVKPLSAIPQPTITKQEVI
Summary of the method: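 HepG2 cells transiently transfected with multiplexed GAL4-UAS reporter units responsive to chimeric NR-GAL4 proteins; compound exposure 24 h. Reporter mRNA quantified by RT-PCR, 6-FAM labelling, HpaI digestion and capillary electrophoresis; gain of signal versus DMSO baseline.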

[8] = ATG_M_32_TRANS: Attagene TRANS-FACTORIAL HepG2 Assay for M32 Transcription Factor (Internal Marker) (AID 2282984); conditions: HepG2 Attagene TRANS M32 internal marker reporter;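 further: transcript level of a background control reporter unit measured by RT-PCR and capillary electrophoresis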
Summary of the method: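 HepG2 cells transiently transfected with multiple GAL4-UAS reporter transcription units, dosed for 24 hours; reporter mRNA quantified by RT-PCR, 6-FAM primer extension, HpaI digestion and capillary electrophoresis. Gain-of-signal fitted versus DMSO baseline; internal background-control marker.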

[9] = target: Transcriptional activator Myb (Homo sapiens) (UniProt P10242); assay: ATG_Myb_CIS: Attagene CIS-FACTORIAL HepG2 Assay for human Myeloblastosis (Myb) Proto-Oncogene Transcription Factor (AID 2282986; active means hit-call score of the fitted dose curve at least 0.9, where 1 is the maximum; inactive means score below 0.9); conditions: HepG2 Attagene CIS-FACTORIAL Myb reporter transcription; actives raise or lower the signal
Sequence of Transcriptional activator Myb (Homo sapiens) (P10242 whole entry, looked up): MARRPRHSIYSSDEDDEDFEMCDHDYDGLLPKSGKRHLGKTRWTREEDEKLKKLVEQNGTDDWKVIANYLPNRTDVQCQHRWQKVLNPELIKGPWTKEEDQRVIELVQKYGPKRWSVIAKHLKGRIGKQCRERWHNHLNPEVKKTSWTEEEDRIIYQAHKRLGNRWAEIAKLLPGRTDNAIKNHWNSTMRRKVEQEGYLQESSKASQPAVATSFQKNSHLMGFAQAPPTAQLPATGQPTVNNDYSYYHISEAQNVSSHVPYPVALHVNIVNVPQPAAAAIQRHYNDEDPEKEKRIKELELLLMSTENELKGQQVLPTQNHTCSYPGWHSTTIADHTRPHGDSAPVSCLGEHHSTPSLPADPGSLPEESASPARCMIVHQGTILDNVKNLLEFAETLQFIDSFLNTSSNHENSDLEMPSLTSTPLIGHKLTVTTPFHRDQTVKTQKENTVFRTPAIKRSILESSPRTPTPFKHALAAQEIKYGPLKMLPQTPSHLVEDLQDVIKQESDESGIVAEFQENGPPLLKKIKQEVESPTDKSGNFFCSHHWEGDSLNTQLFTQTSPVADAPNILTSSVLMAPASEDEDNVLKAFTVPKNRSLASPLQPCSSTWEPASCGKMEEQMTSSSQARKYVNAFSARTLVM
Summary of the method: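 Multiplexed cis-reporter system in HepG2: transient transfection, 24 h treatment, mRNA readout by RT-PCR and capillary electrophoresis. Both increases and decreases are scored versus DMSO negative control.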

[10] = target: Nuclear respiratory factor 1 (Homo sapiens) (UniProt Q16656); assay: ATG_NRF1_CIS: Attagene CIS-FACTORIAL HepG2 Assay for human Nuclear Respiratory Factor 1 (NRF1) Orphan Gene (AID 2282987; active means hit-call score of the fitted dose curve at least 0.9, where 1 is the maximum; inactive means score below 0.9); conditions: HepG2 NRF1 cis-element reporter, Attagene multiplex; actives raise or lower the signal
Sequence of Nuclear respiratory factor 1 (Homo sapiens) (Q16656 whole entry, looked up): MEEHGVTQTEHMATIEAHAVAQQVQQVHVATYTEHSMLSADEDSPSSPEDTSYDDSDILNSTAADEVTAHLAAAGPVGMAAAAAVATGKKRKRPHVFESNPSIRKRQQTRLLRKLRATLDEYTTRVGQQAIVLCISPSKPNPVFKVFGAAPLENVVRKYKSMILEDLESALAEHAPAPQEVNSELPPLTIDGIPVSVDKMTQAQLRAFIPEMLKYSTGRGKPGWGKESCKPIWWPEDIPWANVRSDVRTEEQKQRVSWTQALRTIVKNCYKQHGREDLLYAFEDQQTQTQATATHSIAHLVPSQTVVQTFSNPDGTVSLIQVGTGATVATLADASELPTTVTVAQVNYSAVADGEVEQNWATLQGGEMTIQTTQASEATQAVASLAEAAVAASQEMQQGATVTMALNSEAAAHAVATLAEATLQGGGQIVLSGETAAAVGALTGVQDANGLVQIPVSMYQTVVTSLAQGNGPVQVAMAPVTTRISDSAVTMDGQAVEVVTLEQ
Summary of the method: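 Endogenous factor activity was captured via cis-element-driven reporter transcripts in HepG2 cells. Following 24 h chemical treatment, transcripts were quantified by RT-PCR and capillary electrophoresis.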

[11] = ATG_GAL4_TRANS: Attagene TRANS-FACTORIAL HepG2 Assay for GAL4 (Internal Marker) (AID 2282976); conditions: HepG2 Attagene TRANS GAL4 internal marker reporter
Summary of the method: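 Liver HepG2 line bearing multiplexed GAL4-UAS reporter constructs; 24 h chemical treatment. Transcripts were quantified as fluorescent fragments on capillary electrophoresis after RT-PCR and HpaI cut, with activity fitted upward from DMSO.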

[12] = target: Glucocorticoid receptor (Homo sapiens) (UniProt P04150); assay: ATG_GR_TRANS: Attagene TRANS-FACTORIAL HepG2 Assay for human Glucocorticoid Receptor (GR) (AID 2282978); conditions: HepG2 Attagene TRANS GR reporter, mRNA transcription;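 further: activators score as hits since higher reporter transcript over DMSO is fitted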
Summary of the method: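 HepG2 transient transfection, multiple reporter units, GAL4-UAS under NR-GAL4 chimera control. 24 h treatment. Reporter mRNA by RT-PCR/CE fluorescence, DMSO as negative control.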

[13] = ATG_M_06_TRANS: Attagene TRANS-FACTORIAL HepG2 Assay for M06 Transcription Factor (Internal Marker) (AID 2282983); conditions: HepG2 Attagene TRANS M06 internal marker reporter;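 further: reporter transcript level by RT-PCR then capillary electrophoresis fluorescence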
Summary of the method: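 Internal-marker background readout from a multiplexed TRANS reporter system in HepG2; 24 h dosing; mRNA induction quantified by RT-PCR plus capillary electrophoresis fluorescence; DMSO as negative control and baseline.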

[14] = target: Nuclear receptor subfamily 4 group A member 2 (Homo sapiens) (UniProt P43354); assay: ATG_NURR1_TRANS: Attagene TRANS-FACTORIAL HepG2 Assay for human Nuclear Receptor Related Protein 1 (NURR1) (AID 2282985); conditions: HepG2 Attagene TRANS reporter, mRNA readout
Sequence of Nuclear receptor subfamily 4 group A member 2 (Homo sapiens) (P43354 whole entry, looked up, the tested form may be a part): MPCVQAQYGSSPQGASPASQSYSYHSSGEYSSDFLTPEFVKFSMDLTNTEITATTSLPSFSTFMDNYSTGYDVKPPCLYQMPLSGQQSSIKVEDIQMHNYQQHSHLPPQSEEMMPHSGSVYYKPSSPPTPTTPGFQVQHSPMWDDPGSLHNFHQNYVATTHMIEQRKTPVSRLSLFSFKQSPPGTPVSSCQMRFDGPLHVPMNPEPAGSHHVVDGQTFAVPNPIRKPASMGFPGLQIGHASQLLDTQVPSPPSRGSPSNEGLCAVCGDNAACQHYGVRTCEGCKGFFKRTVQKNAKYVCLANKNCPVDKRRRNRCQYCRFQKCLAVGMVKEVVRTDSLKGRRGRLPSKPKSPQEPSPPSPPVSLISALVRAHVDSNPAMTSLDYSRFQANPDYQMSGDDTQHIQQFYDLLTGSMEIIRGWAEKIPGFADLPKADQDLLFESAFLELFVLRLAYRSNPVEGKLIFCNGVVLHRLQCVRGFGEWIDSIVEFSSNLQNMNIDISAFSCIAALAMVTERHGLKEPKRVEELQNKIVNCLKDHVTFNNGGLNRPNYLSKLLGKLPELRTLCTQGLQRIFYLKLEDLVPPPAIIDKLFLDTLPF
Summary of the method: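 HepG2 cells transiently transfected with GAL4-UAS reporter units and chimeric NR-Gal4 constructs; chemical exposure 24 h. Reporter mRNA quantified by RT-PCR, fluorescent labelling and capillary electrophoresis; gain of signal fitted relative to DMSO baseline.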

[15] = target: Oxysterols receptor LXR-beta (Homo sapiens) (UniProt P55055); assay: ATG_LXRb_TRANS: Attagene TRANS-FACTORIAL HepG2 Assay for human Liver X Receptor beta (LXRb) (AID 2282981); conditions: HepG2 Attagene TRANS GAL4-LXRb reporter, mRNA
Sequence of Oxysterols receptor LXR-beta (Homo sapiens) (P55055 whole entry, looked up, the tested form may be a part): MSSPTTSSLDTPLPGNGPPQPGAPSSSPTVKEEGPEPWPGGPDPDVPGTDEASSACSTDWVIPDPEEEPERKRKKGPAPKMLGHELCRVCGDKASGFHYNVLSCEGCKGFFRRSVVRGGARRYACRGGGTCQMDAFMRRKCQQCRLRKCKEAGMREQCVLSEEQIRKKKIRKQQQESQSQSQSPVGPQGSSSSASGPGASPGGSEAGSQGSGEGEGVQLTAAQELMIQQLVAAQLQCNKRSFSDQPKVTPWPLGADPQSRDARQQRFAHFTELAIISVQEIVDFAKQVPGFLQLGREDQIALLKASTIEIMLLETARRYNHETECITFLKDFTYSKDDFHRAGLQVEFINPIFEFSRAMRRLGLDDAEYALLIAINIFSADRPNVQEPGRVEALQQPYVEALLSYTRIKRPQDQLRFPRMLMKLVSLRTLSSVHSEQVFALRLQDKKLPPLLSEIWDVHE
Summary of the method: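 HepG2 cells transiently transfected with multiple reporter transcription units carrying chimeric NR-Gal4 proteins acting on GAL4-UAS reporters; compound exposure 24 h. Reporter mRNA quantified by RT-PCR, 6-FAM labelling, HpaI digestion and capillary electrophoresis; gain of signal versus DMSO.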

[16] = target: Bile acid receptor (Homo sapiens) (UniProt Q96RI1); assay: ATG_FXR_TRANS: Attagene TRANS-FACTORIAL HepG2 Assay for Farnesoid X Receptor (FXR) (AID 2282979); conditions: HepG2 Attagene TRANS FXR-GAL4 reporter transcription;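 further: hits raise reporter mRNA above DMSO so AC50 marks FXR activation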
Sequence of Bile acid receptor (Homo sapiens) (Q96RI1 whole entry, looked up, the tested form may be a part): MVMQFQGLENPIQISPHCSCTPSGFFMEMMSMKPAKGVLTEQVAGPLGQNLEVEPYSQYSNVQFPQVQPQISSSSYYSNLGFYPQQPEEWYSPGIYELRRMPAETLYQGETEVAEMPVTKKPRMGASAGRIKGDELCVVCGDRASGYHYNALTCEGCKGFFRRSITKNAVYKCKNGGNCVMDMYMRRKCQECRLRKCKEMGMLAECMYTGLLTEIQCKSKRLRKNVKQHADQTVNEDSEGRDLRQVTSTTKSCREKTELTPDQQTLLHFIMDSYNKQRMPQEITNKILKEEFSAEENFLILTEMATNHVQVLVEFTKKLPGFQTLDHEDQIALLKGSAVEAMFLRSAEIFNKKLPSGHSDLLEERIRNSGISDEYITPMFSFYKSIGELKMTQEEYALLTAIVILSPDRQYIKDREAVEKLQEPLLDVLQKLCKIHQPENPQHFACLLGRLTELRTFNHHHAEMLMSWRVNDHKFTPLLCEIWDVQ
Summary of the method: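 After 24 h chemical treatment of transfected HepG2 cells, GAL4-UAS reporter transcripts driven by an exogenous FXR-GAL4 fusion were measured by RT-PCR and capillary electrophoresis. Increases over DMSO were fitted.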

[17] = target: Estrogen-related receptor gamma (Homo sapiens) (UniProt P62508); assay: ATG_ERRg_TRANS: Attagene TRANS-FACTORIAL HepG2 Assay for human Estrogen-Related Receptor gamma (ERRg) (AID 2282977); conditions: HepG2 Attagene TRANS reporter, ERRg transactivation;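 further: hits increase reporter signal over DMSO so potencies reflect activators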
Sequence of Estrogen-related receptor gamma (Homo sapiens) (P62508 whole entry, looked up, the tested form may be a part): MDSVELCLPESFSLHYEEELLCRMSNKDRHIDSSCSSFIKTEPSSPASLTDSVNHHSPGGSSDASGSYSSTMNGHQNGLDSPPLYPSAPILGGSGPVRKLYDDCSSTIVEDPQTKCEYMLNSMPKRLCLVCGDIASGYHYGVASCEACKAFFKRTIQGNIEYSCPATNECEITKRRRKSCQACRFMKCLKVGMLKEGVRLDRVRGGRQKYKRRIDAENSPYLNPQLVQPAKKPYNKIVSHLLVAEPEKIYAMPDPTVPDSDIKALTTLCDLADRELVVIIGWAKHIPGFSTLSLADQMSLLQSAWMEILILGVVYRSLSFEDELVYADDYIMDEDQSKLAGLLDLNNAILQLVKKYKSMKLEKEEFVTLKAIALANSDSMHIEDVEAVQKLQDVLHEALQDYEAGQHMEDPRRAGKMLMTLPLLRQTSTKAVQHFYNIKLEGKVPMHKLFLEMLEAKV
Summary of the method: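 Transient HepG2 transfectants, 24 h compound exposure, GAL4-UAS reporter mRNA by RT-PCR/6-FAM labelling/capillary electrophoresis; positive direction vs DMSO.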

[18] = target: Oxysterols receptor LXR-alpha (Homo sapiens) (UniProt Q13133); assay: ATG_LXRa_TRANS: Attagene TRANS-FACTORIAL HepG2 Assay for human Liver X Receptor alpha (LXRa) (AID 2282980); conditions: HepG2 Attagene TRANS reporter, LXRa transactivation
Sequence of Oxysterols receptor LXR-alpha (Homo sapiens) (Q13133 whole entry, looked up, the tested form may be a part): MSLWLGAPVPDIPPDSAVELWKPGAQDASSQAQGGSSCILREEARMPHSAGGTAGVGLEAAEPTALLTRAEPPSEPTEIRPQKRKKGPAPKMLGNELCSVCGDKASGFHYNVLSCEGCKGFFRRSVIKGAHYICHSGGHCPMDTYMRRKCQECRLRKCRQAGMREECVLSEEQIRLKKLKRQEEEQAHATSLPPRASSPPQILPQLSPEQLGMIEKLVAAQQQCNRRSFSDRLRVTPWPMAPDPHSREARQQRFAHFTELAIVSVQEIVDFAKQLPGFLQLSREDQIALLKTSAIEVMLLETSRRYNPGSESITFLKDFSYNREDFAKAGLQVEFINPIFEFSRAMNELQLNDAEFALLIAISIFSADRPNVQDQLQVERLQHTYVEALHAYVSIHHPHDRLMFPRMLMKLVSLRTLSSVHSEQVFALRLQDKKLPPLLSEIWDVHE
Summary of the method: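 In this multiplexed TRANS system, compounds act on HepG2 cells carrying GAL4-UAS reporter units and a receptor-GAL4 fusion for 24 h. Induced reporter RNA is amplified, fluorescently labelled and sized by capillary electrophoresis, with DMSO as baseline.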

[19] = target: Steroid hormone receptor ERR1 (Homo sapiens) (UniProt P11474); assay: ATG_ERRa_TRANS: Attagene TRANS-FACTORIAL HepG2 Assay for human Estrogen-Related Receptor alpha (ERRa) (AID 2282971); conditions: HepG2 Attagene TRANS reporter, ERRa transactivation
Summary of the method: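 Signal gain relative to DMSO for an ERRa-Gal4 chimeric receptor, read as reporter mRNA by RT-PCR/capillary electrophoresis. Human HepG2 liver cells, transient multiplex reporter transfection, 24 h chemical exposure.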

Measured: AC50

Cc1cc(C)c(C)cc1C
inactive: [1] | [2] | [3] | [4] | [5] | [6] | [7] | [8] | [9] | [10]

C=C(C)C(=O)OCCOc1ccccc1
not listed: [6] | [8] | [15] | [16] | [17] | [18] | [19]
inactive: all other assays above

CC(C)CCCCCOC(=O)CCS
not listed: [11] | [13] | [14] | [16] | [17] | [18] | [19]
inactive: all other assays above

O=C1c2ccccc2C(=O)C1c1nc2ccccc2c(Br)c1O
active: [2] 100 µM | [3] 17.2 µM
not listed: [6] | [13] | [16] | [17] | [18] | [19]
inactive: all other assays above

NC(=O)c1ccccc1O
not listed: [7] | [8] | [12] | [14] | [17] | [18] | [19]
inactive: all other assays above

CCC(CO)CO
not listed: [13] | [16] | [17] | [18] | [19]
inactive: all other assays above

C[Si](C)O[Si](C)(C)O[Si](C)(C)O[Si](C)C
active: [4] 30.3 µM
not listed: [6] | [7] | [9] | [16] | [17] | [18] | [19]
inactive: all other assays above

CC(CC=O)c1ccccc1 (stereo unspecified)
inactive: [1] | [2] | [4] | [5] | [6] | [11] | [13] | [14] | [9] | [10]
active: [3] 7.03 µM

CCCCOCCOC(=O)COc1nc(Cl)c(Cl)cc1Cl
inactive: [1] | [2] | [3] | [4] | [5] | [6] | [8] | [9] | [10]

O=[N+]([O-])c1ccc(CO)cc1
not listed: [6] | [7] | [15] | [16] | [17] | [18] | [19]
inactive: all other assays above

C1=CCCC1
not listed: [7] | [12] | [14] | [15] | [17] | [18] | [19]
inactive: all other assays above

COc1cc(C)ccc1C(C)C
not listed: [12] | [15] | [16] | [19]
inactive: all other assays above

OCCN(CCO)c1ccccc1
not listed: [7] | [8] | [12] | [16] | [17] | [18] | [19]
inactive: all other assays above

Cc1ccc2oc(=O)ccc2c1
not listed: [12] | [13] | [16] | [17] | [18] | [19]
inactive: all other assays above

C=CC=CC=CCCCCC
not listed: [6] | [11] | [15] | [16] | [17]
inactive: all other assays above

Nc1ccc(Oc2ccc(N)c(N)c2)cc1
not listed: [6] | [7] | [15] | [17] | [18] | [19]
inactive: all other assays above

O=C(O)C(c1ccc(Cl)cc1)c1ccc(Cl)cc1
active: [4] 7.33 µM
inactive: [1] | [2] | [3] | [5] | [6] | [11] | [18] | [7] | [9] | [10]

CC(C)COC(=O)C=Cc1ccccc1
active: [4] 71.6 µM
not listed: [6] | [7] | [8] | [12] | [17] | [19]
inactive: all other assays above

CC[C@H]1OC(=O)[C@H](C)[C@@H](O[C@H]2C[C@@](C)(OC)[C@@H](O)[C@H](C)O2)[C@H](C)[C@@H](O[C@@H]2O[C@H](C)C[C@H](N(C)C)[C@H]2O)[C@](C)(O)C[C@@H](C)C(=NOCOCCOC)[C@H](C)[C@@H](O)[C@]1(C)O
not listed: [7] | [8] | [9] | [12] | [13] | [17] | [18] | [19]
inactive: all other assays above
